In the supplement of paper PMC12669032:
Unmarked numbers belong to inactive results.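 The calls were made as follows: active = AUC reduced over 20% with Padj below 0.05 in at least 2 of 3 replicates; inactive = otherwise.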

How the values were obtained:
Test in all cases: growth AUC relative to DMSO control (median of replicates) (fraction); higher = more growth (less inhibition), active = hit call of the paper
Settings in all cases: 20 µM; 24 h
Akkermansia muciniphila = tested on: Akkermansia muciniphila
Outline: (§1)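 Each value is the median of three biological replicates, grown on separate days, of a gut bacterial monoculture incubated anaerobically at 37 °C in mGAM with 20 µM compound (1% DMSO). Cultures started at OD600 0.05 and were read at OD600 hourly for 24 h, with the minimum OD set to 0. Area under the growth curve was normalised to the plate median of solvent-only wells, or to row and column medians on the industrial chemical plate.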

Bacteroides caccae = tested on: Bacteroides caccae
Outline: as §1

Bacteroides clarus = tested on: Bacteroides clarus
Outline: as §1

Bacteroides dorei = tested on: Bacteroides dorei
Outline: as §1

Bacteroides stercoris = tested on: Bacteroides stercoris
Outline: as §1

[1] = tested on: Bacteroides thetaiotaomicron
Outline: as §1

Bacteroides uniformis = tested on: Bacteroides uniformis
Outline: as §1

[2] = tested on: Bifidobacterium longum subsp. longum
Outline: as §1

Clostridium difficile = tested on: Clostridium difficile
Outline: as §1

Collinsella aerofaciens = tested on: Collinsella aerofaciens
Outline: as §1

Coprococcus comes = tested on: Coprococcus comes
Outline: as §1

Escherichia coli ED1a = tested on: Escherichia coli ED1a
Outline: as §1

Escherichia coli IAI1 = tested on: Escherichia coli IAI1
Outline: as §1

Eubacterium rectale = tested on: Eubacterium rectale
Outline: as §1

[3] = tested on: Fusobacterium nucleatum subsp. animalis
Outline: as §1

Lactobacillus gasseri = tested on: Lactobacillus gasseri
Outline: as §1

Lactobacillus paracasei = tested on: Lactobacillus paracasei
Outline: as §1

Odoribacter splanchnicus = tested on: Odoribacter splanchnicus
Outline: as §1

[4] = tested on: Parabacteroides distasonis
Outline: as §1

Parabacteroides merdae = tested on: Parabacteroides merdae
Outline: as §1

SMILES	growth AUC (Akkermansia muciniphila)	growth AUC (Bacteroides caccae)	growth AUC (Bacteroides clarus)	growth AUC (Bacteroides dorei)	growth AUC (Bacteroides stercoris)	growth AUC [1]	growth AUC (Bacteroides uniformis)	growth AUC [2]	growth AUC (Clostridium difficile)	growth AUC (Collinsella aerofaciens)	growth AUC (Coprococcus comes)	growth AUC (Escherichia coli ED1a)	growth AUC (Escherichia coli IAI1)	growth AUC (Eubacterium rectale)	growth AUC [3]	growth AUC (Lactobacillus gasseri)	growth AUC (Lactobacillus paracasei)	growth AUC (Odoribacter splanchnicus)	growth AUC [4]	growth AUC (Parabacteroides merdae)
CSC(=O)c1cccc2nnsc12	0.851	1.04	0.997	0.978	1.07	0.961	1	1.04	1	1.01	1.01	0.994	0.981	1.03	1.12	0.934	0.953	1.01	0.921	1.01
c1ccc(Nc2ccccc2)cc1	0.883	1.01	0.94	1.03	0.951	1	0.981	0.953	0.999	1.01	0.97	0.986	1.01	0.9	0.988	1.1	0.878	1.03	1.02	0.983
Oc1ccc2ccccc2c1N=Nc1ccccc1	1	0.973	1.01	0.977	0.972	1	1	0.942	0.991	0.917	0.858	1.01	1.01	0.983	1	0.973	0.733 (active)	1.04	0.905	1.05
c1ccc2[nH]c(-c3cscn3)nc2c1	0.73	0.997	1.01	0.973	0.947	0.974	1.02	0.976	0.985	0.985	0.96	1.01	0.989	0.878	0.97	1	0.991	0.962	0.974	0.972
NC(=S)Nc1cccc2ccccc12	0.997	0.892	0.991	0.835	0.978	0.945	0.951	1.06	0.896	0.909	0.974	0.96	0.959	1.03	0.924	0.888	0.946	0.983	1.05	0.915
CS(=O)(=O)c1ccc(C(=O)C2C(=O)C(O)CC(O)C2=O)c(Cl)c1COCC(F)(F)F (stereo not given)	0.99	0.986	0.96	0.972	0.982	0.965	0.975	0.978	0.99	1	1	0.988	0.972	0.798	1.02	1.02	0.987	0.98	1.03	0.998
c1cc2ccc3ccc4ccc5cccc6c(c1)c2c3c4c56	0.936	1	1	1.01	1	1	1	1.03	0.971	0.993	1.01	1.04	1.01	0.999	0.946	0.994	1.02	1.01	1.04	1.02
CCCC(C)(C)C(=O)Nc1ccc(Cl)cc1	0.942	1	1.01	1.02	1.01	0.946	0.955	0.98	0.999	1.02	0.978	0.973	1.01	0.958	0.938	1.1	0.989	0.958	0.928	0.949
CC1CN(C2CCCCCCCCCCC2)CC(C)O1 (mixture of isomers)	0.892	1.01	0.967	1.06	0.84	0.985	1.08	0.985	0.961	0.915	0.992	0.994	0.971	1.23	0.955	0.926	1.02	1.14	1.02	0.97
O=C(O)COc1cccc(Cl)c1Cl	0.919	0.947	0.971	0.962	1.02	0.993	0.997	0.989	1	0.992	1.01	0.987	1.01	1.04	1.12	1.11	0.898	0.92	0.994	0.986
COC(=O)c1c(Cl)ccc(Cl)c1OC	1.02	1	1.01	1.04	0.942	1.02	1	1.04	1.04	1.04	1.04	1.04	1.03	0.969	0.968	0.979	0.921	1.04	1.05	1.01
CCC(C)Nc1nc(N)nc(Cl)n1 (stereo not given)	1.09	0.906	0.995	1.02	1.16	1.01	0.949	1.03	0.974	1.01	0.981	1	1.01	1.05	1.03	0.996	1.02	0.976	1.01	1.03
COC(=O)C(C)Oc1cc(Cl)c(Cl)cc1Cl (stereo not given)	0.978	0.982	1	1.04	1.22	0.982	0.978	1.03	1.03	0.982	1	0.985	1.05	0.975	1.03	1.12	0.883	0.927	0.994	0.974
COC(=O)C(C)Oc1ccc(Oc2ccc(C(F)(F)F)cn2)cc1 (stereo not given)	1.14	0.979	0.992	0.948	1.23	0.965	0.968	1.02	1.01	0.979	0.977	1.02	1.02	1.06	1.12	0.958	0.98	1.02	0.821	0.963
CCOCCOC(=O)C(C)Oc1ccc(Oc2ncc(C(F)(F)F)cc2Cl)cc1 (stereo not given)	1.02	0.955	0.968	0.948	0.903	0.998	0.903	1.01	1.01	1.03	0.989	0.996	0.986	1.05	1.05	0.952	1.02	1.07	0.859	0.991
COc1ccc(Cl)c(Cl)c1Cl	0.963	1.03	1.01	1.02	0.971	0.991	1	0.986	0.964	1.01	0.994	0.983	1.02	0.966	0.982	1.01	0.993	1.01	1.04	0.961

SMILES	growth AUC (Akkermansia muciniphila)	growth AUC (Bacteroides caccae)	growth AUC (Bacteroides clarus)	growth AUC (Bacteroides dorei)	growth AUC (Bacteroides stercoris)	growth AUC [1]	growth AUC (Bacteroides uniformis)	growth AUC [2]	growth AUC (Clostridium difficile)	growth AUC (Collinsella aerofaciens)	growth AUC (Coprococcus comes)	growth AUC (Escherichia coli ED1a)	growth AUC (Escherichia coli IAI1)	growth AUC (Eubacterium rectale)	growth AUC [3]	growth AUC (Lactobacillus gasseri)	growth AUC (Lactobacillus paracasei)	growth AUC (Odoribacter splanchnicus)	growth AUC [4]	growth AUC (Parabacteroides merdae)
COC(=O)c1ccccc1S(=O)(=O)NC(=O)Nc1nc(OC(F)F)cc(OC(F)F)n1	0.91	1	0.971	0.997	0.988	0.965	1.02	1.03	0.993	0.992	1	1.02	1.01	0.964	0.957	1.19	1.04	0.99	1.04	1
CCOC(=O)C(C)N(C(=O)c1ccccc1)c1ccc(Cl)c(Cl)c1 (stereo not given)	1.07	0.975	0.948	0.963	1.13	0.922	0.89	0.945	1.01	1.02	0.971	1.03	0.991	1.04	1.02	0.935	1.03	0.985	0.733 (active)	0.939
O=[N+](Nc1ccccc1)c1ccccc1	0.945	0.972	0.966	0.997	1.08	0.991	0.988	0.934	1	0.965	0.959	0.993	0.955	0.921	0.978	0.973	1.04	0.973	0.976	0.986
COc1cc(OC)nc(Sc2cccc3c2C(=O)OC3C)n1 (stereo not given)	0.871	1.01	0.989	1.04	1.06	0.974	0.97	0.974	0.998	1.03	1	0.984	0.999	1.02	0.965	1.06	1	1.09	0.904	0.968
CCC(C)c1cc([N+](=O)[O-])cc([N+](=O)[O-])c1OC(=O)OC(C)C (stereo not given)	1.05	0.909	0.81	0.892	0.294 (active)	0.875	0.881	0.959	0.945	0.915	0.867	0.911	0.929	1.02	0.611 (active)	0.859	0.951	1.09	0.979	0.929
Cc1cccc(C)c1N(CCSCC(O)C(=O)[O-])C(=O)CO.[Na+] (stereo not given)	1.15	0.993	1.02	0.907	1.01	0.98	1.01	1.05	0.992	0.913	1.04	0.977	0.97	1.07	0.984	0.849	0.95	1.01	0.927	0.99
Clc1ccc(CSc2ccc(Cl)cc2)cc1	0.977	1.02	0.99	0.956	0.969	1.03	0.998	1.02	1.04	0.984	1.03	1	0.989	1.05	1.07	0.98	1.02	1.07	1	0.979
CSc1nnc(C(C)(C)C)c(=O)n1/N=C/C(C)C	0.944	0.905	1.04	1.02	1.35	1.02	0.988	1.08	1.01	1.02	1.02	1.04	0.979	1.1	1.08	1.08	1.03	0.96	1.03	1.02
O.O=C(Nc1ccc([N+](=O)[O-])cc1Cl)c1cc(Cl)ccc1O	0.828	0.0261 (active)	0.00802 (active)	0.0256 (active)	0.00906 (active)	0.00758 (active)	0.0308 (active)	0.0965 (active)	0.328 (active)	0.865	0.884	1	0.973	0.952	0.741	0.15 (active)	0.3 (active)	0.039 (active)	0.0373 (active)	0.0254 (active)
COC(=O)C(C)Oc1ccc(Cl)cc1Cl (stereo not given)	0.964	1.05	1	1.05	0.849	1.01	1.05	1	1.03	0.987	1.01	1.01	0.988	1.14	0.95	0.991	1.01	1.11	0.996	1.01
CCN(CC)C(=O)SCc1ccccc1Cl	0.931	1.02	0.985	1	1.01	0.983	0.957	0.965	0.996	1.01	1.01	1.04	1	0.939	0.964	1.1	0.994	1.12	0.92	0.95
CCCCCC(C)OC(=O)COc1ccc(Cl)c2cccnc12 (stereo not given)	1.01	0.887	0.956	0.945	1.03	0.889	0.915	0.953	0.934	0.853	0.795 (active)	0.933	0.989	0.177 (active)	1.01	0.865	0.925	1	0.741 (active)	0.943
CN1CCC[C@H]1c1cccnc1	0.753	0.995	0.997	1.04	1	0.984	0.981	1.01	0.951	1.04	0.984	0.99	1.01	0.978	0.98	0.941	0.991	0.989	1.02	0.993
COC(=O)c1ccc(C(=O)OC)cc1	0.99	0.964	0.978	1.01	1.02	0.991	0.972	0.993	1.01	1.01	0.981	1	0.989	1	1.01	0.981	0.958	0.989	0.993	0.993
CO/N=C(/C(=O)O)c1ccccc1CO/N=C(\C)c1cccc(C(F)(F)F)c1	1	0.913	0.954	0.981	1.15	0.795	0.889	0.927	0.974	0.936	0.977	0.986	0.979	1.07	1.04	0.948	1.02	0.775	0.985	0.99
Nc1ccc(S(=O)(=O)Nc2cnc3ccccc3n2)cc1	0.923	1.01	0.99	1.02	1.01	0.946	0.984	1.12	0.975	0.982	0.996	1	0.975	0.983	0.936	1.03	0.887	1.01	1.01	0.97
